Source: ChEMBL document CHEMBL3988442, “University of Dundee, Small-Polar-MMV Screening Library” (2021)
In all, about 67,000 compounds went through this assay and about 300 (0.45%) showed an effect of 50% or more. The sample as a whole holds a higher share of strong results than the screen did.

target: Polyketide synthase Pks13 (Mycobacterium tuberculosis (strain ATCC 25618 / H37Rv)) (UniProt I6X8D2); assay: Mycobacterium tuberculosis Polyketide synthase 13 Thioesterase (PKS13); type: functional; parameters: scale not given: in the data most compounds retested in dose-response had high values; settings: 30 µM
Sequence (I6X8D2 whole entry): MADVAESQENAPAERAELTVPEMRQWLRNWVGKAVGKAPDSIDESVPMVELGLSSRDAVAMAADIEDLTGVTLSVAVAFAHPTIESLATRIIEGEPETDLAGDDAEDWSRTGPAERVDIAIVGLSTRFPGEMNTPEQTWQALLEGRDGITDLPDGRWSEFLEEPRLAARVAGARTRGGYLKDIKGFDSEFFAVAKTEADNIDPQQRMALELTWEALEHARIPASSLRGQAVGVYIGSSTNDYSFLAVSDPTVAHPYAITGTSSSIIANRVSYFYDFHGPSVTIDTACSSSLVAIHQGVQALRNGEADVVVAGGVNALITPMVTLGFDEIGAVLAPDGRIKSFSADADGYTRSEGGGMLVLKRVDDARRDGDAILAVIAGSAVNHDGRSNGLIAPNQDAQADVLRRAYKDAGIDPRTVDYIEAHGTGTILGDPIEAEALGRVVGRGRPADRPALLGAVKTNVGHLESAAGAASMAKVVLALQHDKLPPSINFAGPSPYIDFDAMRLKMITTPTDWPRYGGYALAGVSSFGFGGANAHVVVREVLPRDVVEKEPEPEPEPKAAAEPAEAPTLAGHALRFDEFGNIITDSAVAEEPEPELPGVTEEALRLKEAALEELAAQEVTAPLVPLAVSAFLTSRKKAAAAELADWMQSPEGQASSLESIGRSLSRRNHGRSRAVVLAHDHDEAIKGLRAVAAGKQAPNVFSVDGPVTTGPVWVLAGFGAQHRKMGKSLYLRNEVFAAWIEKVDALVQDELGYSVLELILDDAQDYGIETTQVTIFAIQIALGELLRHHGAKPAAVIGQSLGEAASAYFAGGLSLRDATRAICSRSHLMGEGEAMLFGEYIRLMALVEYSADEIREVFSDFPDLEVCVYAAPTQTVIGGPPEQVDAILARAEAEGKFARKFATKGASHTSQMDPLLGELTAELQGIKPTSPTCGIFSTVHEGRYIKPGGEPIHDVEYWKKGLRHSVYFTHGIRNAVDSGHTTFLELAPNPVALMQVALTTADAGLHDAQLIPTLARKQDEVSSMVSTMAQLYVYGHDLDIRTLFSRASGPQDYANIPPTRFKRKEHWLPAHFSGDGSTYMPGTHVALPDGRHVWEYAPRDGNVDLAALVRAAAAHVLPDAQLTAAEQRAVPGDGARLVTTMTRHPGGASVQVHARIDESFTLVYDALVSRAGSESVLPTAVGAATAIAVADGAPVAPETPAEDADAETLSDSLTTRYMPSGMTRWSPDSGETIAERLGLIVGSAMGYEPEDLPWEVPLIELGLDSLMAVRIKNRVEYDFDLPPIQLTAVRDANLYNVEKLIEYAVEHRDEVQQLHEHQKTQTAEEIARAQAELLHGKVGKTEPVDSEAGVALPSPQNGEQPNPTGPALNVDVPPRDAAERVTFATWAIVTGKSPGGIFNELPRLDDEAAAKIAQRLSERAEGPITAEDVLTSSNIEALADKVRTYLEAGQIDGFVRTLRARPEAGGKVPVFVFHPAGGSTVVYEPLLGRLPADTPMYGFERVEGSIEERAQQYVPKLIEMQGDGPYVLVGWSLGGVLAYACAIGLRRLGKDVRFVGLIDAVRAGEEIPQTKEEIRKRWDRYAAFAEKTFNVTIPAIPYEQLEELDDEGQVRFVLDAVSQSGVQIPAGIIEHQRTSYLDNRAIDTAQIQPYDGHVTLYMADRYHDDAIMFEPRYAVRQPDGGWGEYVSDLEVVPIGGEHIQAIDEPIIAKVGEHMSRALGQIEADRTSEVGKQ

Compound | Percent Effect [%]
CC(C)Nc1nc2c(cc1C(=O)NCC1CC1)CCN(CC1CC1)CC2 | 69.4
Cc1noc([C@@H]2C[C@H]3OCC[C@H]3N(S(=O)(=O)c3ccccc3)C2)n1 | -2.66
COc1cccc(-c2noc(-c3ccc(NCC4CC4)nc3)n2)c1OC | 36.1
Cn1ccnc1CN1CCN2C[C@H](Oc3cccc(F)c3)C[C@H]2C1 | 23.6
CCc1cnc(N2CC[C@H]3[C@@H]2CCC(=O)N3c2ccccc2)nc1 | -13.3
CCOCCC(=O)N1C[C@H]2CC[C@@H]1CN(c1ncccn1)C2 | -26.3
O=C(c1cscn1)N1C[C@@H](Oc2cccnc2)[C@H]2OCCC[C@H]21 | 29.5
CC(C)OCc1ccc(CNc2cncc(-n3cccn3)n2)cc1 | 16.5
O=C(Nc1ccccc1)N1C[C@H]2C[C@H](C(=O)N3CCCC3)[C@@H](C1)O2 | -39.5
CCc1noc(CN(CCC2CCCCC2)CC(N)=O)n1 | 6.76
O=C(NCc1ccco1)[C@H]1C[C@H]2OCC[C@H]2N(C(=O)c2ccnnc2)C1 | -21.2
C=Cn1ncc(CN2C[C@@H]3CCCN3C[C@@H]2CCSC)c1C | -1.08
Cc1cc(F)ccc1C(=O)N1C[C@@H]2COC[C@]2(CN(C)C)C1 | -28.5
Cn1cccc1-c1cc(C(=O)NCCCc2csc(N)n2)[nH]n1 | 3.3
Cn1cnc(-c2nc(C(=O)NCCN3CCOCC3)c3ccccn23)c1 | 141
O=C(c1ncccn1)N1C[C@@H]2COC[C@]2(COCc2cccnc2)C1 | -13.2
CNS(=O)(=O)c1csc(C(=O)N(C)Cc2sccc2C)c1 | -17.6
CC(=O)N1C[C@H](NC(=O)c2cscn2)[C@@H]2OCCC[C@@H]21 | -14.1
CNC(=O)CNC1CC2(CCN(c3ncccn3)CC2)c2ccccc21 (stereo not given) | 61.9
Cc1ncsc1C(=O)OCC1CCN(c2ccccc2)C1 (stereo not given) | 30.2
Cc1noc([C@@]23CCO[C@@H]2CCN(C(=O)c2ccsc2)C3)n1 | -23.9
Cc1cc(C)cc(CN2C[C@@H]3OCCN(S(=O)(=O)N(C)C)[C@@H]3C2)c1 | -14.4
Cc1cc(S(=O)(=O)Nc2cccc(OC(F)F)c2)sc1C(=O)O | 72.8
CCc1ccc(CN2CC[C@@H]3CN(S(C)(=O)=O)CCO[C@@H]3C2)o1 | -6.54
CN(C)C(=O)N1C[C@@H]2CC[C@H](C1)N(C(=O)CCCn1cncn1)C2 | -5.92
O=C(c1ccco1)N1CCO[C@@H]2CN(c3ccccn3)CC[C@@H]2C1 | 52.6
Cc1cccc(CN2C(=O)CC[C@@H]3[C@H]2CCN3C(=O)c2ccsc2)n1 | -13.6
CCS(=O)(=O)N1C[C@@H](C(=O)NC(C)C)[C@@]2(Cc3ccccc3C(=O)N2)C1 | 9.59

Compound | Percent Effect [%]
CC(C)(CO)CNC(=O)c1cc(-c2cc[nH]n2)n2ccccc12 | 67.2
CC(=O)c1ccc(N2CCC(CO)(CCOc3ccccc3)CC2)nc1 | 8.13
COc1cccc(C(=O)N2CCc3c(nc(N)[nH]c3=O)C2)c1C | 79.5
CN(C)C[C@]12COC[C@H]1CN(Cc1ccc3ccccc3n1)C2 | -18.2
COCCN1C[C@H]2CCN(C(=O)c3cc(C)on3)CC[C@H]2S1(=O)=O | -423
CCCNC(=O)c1nc2c(o1)CN(C(=O)CN(C)C)C2 | -38.7
COCc1noc(-c2ccc(N(C)Cc3ccc(C)o3)nc2)n1 | 69.6
O=S1(=O)C[C@@H]2[C@H](C1)N(Cc1ncc[nH]1)CCN2Cc1cccnc1 | -6.48
Cc1cnc(N2CCC3(CCN(CC4CC4)C3=O)CC2)nc1 | 71.3
CC1(C(=O)NCc2cccnc2Oc2ccc(F)cc2F)CCCNC1 (stereo not given) | -16.5
Cc1c(C2=NS(=O)(=O)N(C)C(C(=O)Nc3ccc(Br)cc3)=C2)cnn1C | 47
CN1CCN(C(=O)[C@H]2C[C@H]3[C@H](CCN3Cc3nccs3)O2)CC1 | -17.5
CNC(=O)[C@@]12CCCN(c3ncccn3)[C@@H]1CN(c1ncc(C)cn1)C2 | -27.3
O=C(NCc1cccc(F)c1)N1CCc2ncnc(NC3CC3)c2CC1 | -9.48
CC(CN1CCCC1=O)NC(=O)c1ccc(-c2ccco2)[nH]c1=O (stereo not given) | 73
O=C(Cc1cnccn1)N1C[C@H]2CC[C@@H]1CN(Cc1cscn1)C2 | -24.8
CN(C)C(=O)c1cnc(-c2ccc3c(c2)OCO3)s1 | 70.4
COc1ccc2c(c1)c(-c1nc(N(C)C)ncc1CN)cn2C | -8.95
CNC(=O)c1cc2c(nc1NCC1CC1)CCNCC2 | 81.7
CC(C)CNC(=O)c1cn(-c2ccccn2)c(=O)c2ccccc12 | 42.5
N#Cc1ccc(N2CCCC(CO)(CCOc3ccccc3)C2)nc1 (stereo not given) | 13.8
Cc1nnc(N2C[C@@H](OCC3CCCC3)[C@H]3OCCC[C@H]32)s1 | -34.8
CN1CCCC[C@@H]2[C@H]1[C@@H](c1ccccc1)CCN2S(=O)(=O)N1CCCC1 | -11
CS(=O)(=O)N[C@@H]1CN(Cc2ccoc2)C[C@@H]2CCCO[C@@H]21 | -30.2
CCOc1ccc(NS(=O)(=O)c2cc(C)c(C(=O)O)s2)cc1F | -32.1
CCc1cnc(N2C[C@H]3CCCC(N(C)Cc4ccccn4)[C@H]3C2)nc1 (stereo not given in full) | -25
CCOC(=O)N1CCc2ccccc2C12CCNCC2 | 5.43
